Reference: the supplement of paper PMC11732987, “Enantioselective OTUD7B fragment discovery through chemoproteomics screening and high-throughput optimisation” (Communications Chemistry, 2025)

Columns and labels:
Assay in all cases: log2 ratio of Biotin-Ahx-Ub-VS probe labelling (fragment/DMSO); higher = less target engagement (more negative = stronger competition), active = hit call of the paper (q ≤ 0.05, log2 ratio ≤ -1)
Details in all cases: compound concentration: 200 uM; treatment time: 3 h
USP34 = USP34 (UniProt Q70CQ2)
Sequence of USP34 (Q70CQ2 whole entry, the tested form may be a part): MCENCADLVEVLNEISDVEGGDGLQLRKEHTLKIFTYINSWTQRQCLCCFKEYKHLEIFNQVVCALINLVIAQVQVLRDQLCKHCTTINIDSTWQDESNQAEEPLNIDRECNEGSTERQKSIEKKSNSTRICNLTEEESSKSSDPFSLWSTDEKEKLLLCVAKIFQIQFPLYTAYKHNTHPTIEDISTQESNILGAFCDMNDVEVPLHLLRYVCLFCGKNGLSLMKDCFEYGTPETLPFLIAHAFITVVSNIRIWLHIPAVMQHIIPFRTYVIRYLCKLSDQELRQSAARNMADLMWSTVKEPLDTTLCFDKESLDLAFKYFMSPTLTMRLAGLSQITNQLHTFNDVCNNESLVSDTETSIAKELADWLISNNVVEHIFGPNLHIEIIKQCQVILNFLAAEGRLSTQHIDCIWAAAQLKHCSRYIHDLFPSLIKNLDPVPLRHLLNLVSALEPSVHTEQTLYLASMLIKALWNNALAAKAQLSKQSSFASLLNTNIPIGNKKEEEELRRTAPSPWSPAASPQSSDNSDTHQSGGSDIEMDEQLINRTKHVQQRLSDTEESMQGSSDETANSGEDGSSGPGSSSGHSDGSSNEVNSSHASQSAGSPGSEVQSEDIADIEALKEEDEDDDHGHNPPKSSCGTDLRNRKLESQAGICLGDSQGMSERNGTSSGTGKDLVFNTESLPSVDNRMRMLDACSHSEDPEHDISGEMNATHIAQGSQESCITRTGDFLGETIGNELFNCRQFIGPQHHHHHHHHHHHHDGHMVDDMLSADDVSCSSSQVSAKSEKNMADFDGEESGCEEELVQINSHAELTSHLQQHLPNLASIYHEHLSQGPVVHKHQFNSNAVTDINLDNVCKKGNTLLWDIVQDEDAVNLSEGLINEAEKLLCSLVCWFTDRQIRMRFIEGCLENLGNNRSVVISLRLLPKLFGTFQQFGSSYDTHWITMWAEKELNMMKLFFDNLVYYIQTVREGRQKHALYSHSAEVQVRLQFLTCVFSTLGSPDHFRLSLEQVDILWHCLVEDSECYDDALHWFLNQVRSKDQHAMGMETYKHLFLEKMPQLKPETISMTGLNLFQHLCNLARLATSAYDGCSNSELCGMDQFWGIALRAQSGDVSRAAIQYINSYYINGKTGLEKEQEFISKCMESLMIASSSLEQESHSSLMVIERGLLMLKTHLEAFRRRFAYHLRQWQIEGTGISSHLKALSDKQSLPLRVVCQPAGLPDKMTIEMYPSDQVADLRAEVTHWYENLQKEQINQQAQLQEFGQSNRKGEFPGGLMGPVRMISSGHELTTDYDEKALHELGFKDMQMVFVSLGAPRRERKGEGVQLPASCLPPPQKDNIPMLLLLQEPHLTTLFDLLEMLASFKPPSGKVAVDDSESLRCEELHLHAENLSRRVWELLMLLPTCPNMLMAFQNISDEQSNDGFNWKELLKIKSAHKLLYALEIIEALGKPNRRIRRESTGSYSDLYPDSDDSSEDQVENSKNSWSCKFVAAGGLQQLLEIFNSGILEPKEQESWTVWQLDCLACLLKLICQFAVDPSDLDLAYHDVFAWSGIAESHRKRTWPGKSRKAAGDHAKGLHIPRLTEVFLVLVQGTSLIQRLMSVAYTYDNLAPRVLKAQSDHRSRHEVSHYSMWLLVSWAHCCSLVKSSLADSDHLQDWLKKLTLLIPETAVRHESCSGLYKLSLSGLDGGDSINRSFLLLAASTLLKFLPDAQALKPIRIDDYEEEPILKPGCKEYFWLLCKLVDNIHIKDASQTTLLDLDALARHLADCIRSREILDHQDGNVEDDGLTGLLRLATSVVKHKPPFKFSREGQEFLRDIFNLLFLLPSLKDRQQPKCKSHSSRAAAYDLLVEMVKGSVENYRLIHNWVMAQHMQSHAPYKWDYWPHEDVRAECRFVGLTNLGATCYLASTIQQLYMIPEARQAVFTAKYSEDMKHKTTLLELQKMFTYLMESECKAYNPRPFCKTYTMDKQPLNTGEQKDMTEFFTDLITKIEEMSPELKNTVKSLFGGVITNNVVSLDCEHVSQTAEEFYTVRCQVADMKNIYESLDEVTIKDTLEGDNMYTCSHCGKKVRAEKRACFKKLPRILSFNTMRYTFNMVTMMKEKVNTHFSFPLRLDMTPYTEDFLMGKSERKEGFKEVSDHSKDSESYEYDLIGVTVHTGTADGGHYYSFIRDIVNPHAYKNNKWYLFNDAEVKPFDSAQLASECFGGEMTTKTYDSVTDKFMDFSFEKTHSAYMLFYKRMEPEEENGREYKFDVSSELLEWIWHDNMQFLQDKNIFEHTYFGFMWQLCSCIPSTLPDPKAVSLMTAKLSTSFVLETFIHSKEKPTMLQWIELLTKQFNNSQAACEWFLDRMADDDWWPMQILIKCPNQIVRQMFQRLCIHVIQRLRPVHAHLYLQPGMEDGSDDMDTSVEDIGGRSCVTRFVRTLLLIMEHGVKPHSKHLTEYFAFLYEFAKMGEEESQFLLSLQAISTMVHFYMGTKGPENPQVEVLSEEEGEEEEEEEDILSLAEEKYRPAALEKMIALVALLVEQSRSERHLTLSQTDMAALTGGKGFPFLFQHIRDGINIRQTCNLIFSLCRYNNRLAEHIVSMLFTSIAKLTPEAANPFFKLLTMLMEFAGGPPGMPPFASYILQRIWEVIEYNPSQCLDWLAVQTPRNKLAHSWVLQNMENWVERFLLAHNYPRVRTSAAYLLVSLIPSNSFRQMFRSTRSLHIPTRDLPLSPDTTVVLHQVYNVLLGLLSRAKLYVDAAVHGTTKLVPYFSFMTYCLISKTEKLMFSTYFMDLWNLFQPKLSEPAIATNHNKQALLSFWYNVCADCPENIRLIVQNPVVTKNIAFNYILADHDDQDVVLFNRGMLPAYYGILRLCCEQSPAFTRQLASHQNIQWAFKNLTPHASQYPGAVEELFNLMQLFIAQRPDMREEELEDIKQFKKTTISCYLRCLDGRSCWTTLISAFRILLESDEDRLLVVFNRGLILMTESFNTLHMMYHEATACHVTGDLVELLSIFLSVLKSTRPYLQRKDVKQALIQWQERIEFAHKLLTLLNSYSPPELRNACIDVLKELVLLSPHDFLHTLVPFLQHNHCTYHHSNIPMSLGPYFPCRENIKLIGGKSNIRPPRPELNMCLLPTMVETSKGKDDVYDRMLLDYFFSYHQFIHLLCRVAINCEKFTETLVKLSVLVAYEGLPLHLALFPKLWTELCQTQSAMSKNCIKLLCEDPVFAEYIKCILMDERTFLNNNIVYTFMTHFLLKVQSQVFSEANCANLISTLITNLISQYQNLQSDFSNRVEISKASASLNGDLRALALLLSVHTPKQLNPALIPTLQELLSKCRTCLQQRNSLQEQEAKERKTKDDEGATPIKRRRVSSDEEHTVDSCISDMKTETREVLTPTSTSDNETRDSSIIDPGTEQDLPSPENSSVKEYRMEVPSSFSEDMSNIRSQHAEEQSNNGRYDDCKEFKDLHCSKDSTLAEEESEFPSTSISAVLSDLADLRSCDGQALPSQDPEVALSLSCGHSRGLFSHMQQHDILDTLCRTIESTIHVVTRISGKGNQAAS
How it was run: (§1)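 Labelling with Biotin-Ahx-Ub-VS (0.5 µM final, 1 h) followed a 3 h triplicate treatment of HEK293T lysate (495 µg per sample, Tris/CHAPS/IGEPAL buffer with protease inhibitors) with fragment at 200 µM or vehicle. Labelled DUBs were NeutrAvidin-enriched, digested with LysC and trypsin, and run by diaPASEF LC-MS/MS. The values, average log2 fragment/vehicle ratios by unpaired t-test, come from global-median-normalised Spectronaut label-free quantities. Proteins with ≥2 unique peptides were used.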

USP36 = target: T1, USP36 (UniProt Q9P275)
T1 sequence (whole entry): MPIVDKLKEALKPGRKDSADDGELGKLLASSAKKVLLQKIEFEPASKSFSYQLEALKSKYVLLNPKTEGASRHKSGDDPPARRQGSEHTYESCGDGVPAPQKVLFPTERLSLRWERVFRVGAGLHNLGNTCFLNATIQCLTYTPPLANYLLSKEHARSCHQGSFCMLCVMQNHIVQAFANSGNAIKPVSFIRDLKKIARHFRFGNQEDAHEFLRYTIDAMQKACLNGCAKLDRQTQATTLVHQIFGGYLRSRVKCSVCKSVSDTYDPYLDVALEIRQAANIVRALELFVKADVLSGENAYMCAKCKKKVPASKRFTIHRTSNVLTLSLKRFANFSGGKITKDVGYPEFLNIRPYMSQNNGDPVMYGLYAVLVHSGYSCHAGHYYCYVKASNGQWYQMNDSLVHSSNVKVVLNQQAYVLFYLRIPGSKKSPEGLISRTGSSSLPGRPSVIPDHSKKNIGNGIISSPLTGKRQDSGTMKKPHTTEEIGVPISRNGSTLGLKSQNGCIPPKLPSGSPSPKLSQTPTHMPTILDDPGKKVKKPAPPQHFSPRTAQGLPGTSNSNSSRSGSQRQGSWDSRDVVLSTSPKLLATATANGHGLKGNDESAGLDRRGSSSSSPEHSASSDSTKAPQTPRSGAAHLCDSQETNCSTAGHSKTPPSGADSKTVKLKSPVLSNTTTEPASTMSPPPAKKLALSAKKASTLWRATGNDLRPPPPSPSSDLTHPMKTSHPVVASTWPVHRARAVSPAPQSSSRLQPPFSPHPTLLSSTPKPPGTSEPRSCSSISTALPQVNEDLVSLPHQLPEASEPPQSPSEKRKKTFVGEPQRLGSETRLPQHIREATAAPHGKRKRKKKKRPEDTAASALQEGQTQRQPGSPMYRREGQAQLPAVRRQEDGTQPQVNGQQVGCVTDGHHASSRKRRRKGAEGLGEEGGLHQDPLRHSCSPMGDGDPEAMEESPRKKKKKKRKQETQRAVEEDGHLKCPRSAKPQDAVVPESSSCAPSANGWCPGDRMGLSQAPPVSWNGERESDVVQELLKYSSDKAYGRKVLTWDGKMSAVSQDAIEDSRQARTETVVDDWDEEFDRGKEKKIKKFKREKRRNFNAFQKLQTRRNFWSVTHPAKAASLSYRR
How it was run: as §1

USP38 = target: T2, USP38 (UniProt Q8NB14)
T2 sequence (whole entry): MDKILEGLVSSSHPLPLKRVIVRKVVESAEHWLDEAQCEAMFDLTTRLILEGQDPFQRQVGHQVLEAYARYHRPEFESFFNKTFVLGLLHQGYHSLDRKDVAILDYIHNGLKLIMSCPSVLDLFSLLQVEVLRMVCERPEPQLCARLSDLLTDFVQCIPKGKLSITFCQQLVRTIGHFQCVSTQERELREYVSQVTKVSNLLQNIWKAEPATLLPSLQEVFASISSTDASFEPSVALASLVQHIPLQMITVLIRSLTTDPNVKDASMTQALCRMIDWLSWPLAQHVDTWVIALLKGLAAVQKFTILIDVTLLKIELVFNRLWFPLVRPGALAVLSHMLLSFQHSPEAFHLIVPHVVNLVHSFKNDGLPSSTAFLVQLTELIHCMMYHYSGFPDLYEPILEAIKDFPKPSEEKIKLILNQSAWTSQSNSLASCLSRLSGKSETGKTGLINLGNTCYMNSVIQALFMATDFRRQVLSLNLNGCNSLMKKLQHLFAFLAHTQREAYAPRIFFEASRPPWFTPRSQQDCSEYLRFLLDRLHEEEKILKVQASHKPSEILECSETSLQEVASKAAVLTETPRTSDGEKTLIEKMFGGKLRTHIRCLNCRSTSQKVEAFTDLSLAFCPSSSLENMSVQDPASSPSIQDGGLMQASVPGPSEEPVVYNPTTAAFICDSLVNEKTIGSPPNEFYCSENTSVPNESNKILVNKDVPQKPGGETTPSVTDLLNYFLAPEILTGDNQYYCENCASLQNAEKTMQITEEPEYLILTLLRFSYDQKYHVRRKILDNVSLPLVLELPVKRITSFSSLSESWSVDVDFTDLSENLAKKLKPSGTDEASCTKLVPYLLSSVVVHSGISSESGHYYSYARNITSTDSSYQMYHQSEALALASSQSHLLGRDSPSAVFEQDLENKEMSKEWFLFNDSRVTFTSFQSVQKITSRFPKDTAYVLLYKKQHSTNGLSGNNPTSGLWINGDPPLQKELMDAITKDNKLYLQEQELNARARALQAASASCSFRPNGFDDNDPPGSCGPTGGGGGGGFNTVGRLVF
How it was run: as §1

USP39 = target: T3, USP39 (UniProt Q53GS9)
T3 sequence (whole entry): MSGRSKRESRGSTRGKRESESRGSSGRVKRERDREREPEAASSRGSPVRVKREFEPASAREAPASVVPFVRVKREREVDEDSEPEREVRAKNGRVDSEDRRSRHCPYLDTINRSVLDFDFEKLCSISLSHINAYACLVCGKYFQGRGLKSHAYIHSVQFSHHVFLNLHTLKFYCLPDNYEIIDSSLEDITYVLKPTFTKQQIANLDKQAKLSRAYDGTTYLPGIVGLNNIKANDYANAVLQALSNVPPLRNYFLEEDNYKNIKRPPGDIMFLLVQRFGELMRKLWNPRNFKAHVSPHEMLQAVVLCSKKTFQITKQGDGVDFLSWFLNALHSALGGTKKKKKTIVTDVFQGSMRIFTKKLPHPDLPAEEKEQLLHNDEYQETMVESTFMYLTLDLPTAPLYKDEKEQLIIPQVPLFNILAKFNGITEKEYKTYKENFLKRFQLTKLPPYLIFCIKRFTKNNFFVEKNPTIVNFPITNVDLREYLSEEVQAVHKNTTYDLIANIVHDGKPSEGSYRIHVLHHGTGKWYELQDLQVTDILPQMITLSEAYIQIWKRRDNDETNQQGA
How it was run: as §1

USP4 = target: T4, USP4 (UniProt Q13107)
T4 sequence (whole entry): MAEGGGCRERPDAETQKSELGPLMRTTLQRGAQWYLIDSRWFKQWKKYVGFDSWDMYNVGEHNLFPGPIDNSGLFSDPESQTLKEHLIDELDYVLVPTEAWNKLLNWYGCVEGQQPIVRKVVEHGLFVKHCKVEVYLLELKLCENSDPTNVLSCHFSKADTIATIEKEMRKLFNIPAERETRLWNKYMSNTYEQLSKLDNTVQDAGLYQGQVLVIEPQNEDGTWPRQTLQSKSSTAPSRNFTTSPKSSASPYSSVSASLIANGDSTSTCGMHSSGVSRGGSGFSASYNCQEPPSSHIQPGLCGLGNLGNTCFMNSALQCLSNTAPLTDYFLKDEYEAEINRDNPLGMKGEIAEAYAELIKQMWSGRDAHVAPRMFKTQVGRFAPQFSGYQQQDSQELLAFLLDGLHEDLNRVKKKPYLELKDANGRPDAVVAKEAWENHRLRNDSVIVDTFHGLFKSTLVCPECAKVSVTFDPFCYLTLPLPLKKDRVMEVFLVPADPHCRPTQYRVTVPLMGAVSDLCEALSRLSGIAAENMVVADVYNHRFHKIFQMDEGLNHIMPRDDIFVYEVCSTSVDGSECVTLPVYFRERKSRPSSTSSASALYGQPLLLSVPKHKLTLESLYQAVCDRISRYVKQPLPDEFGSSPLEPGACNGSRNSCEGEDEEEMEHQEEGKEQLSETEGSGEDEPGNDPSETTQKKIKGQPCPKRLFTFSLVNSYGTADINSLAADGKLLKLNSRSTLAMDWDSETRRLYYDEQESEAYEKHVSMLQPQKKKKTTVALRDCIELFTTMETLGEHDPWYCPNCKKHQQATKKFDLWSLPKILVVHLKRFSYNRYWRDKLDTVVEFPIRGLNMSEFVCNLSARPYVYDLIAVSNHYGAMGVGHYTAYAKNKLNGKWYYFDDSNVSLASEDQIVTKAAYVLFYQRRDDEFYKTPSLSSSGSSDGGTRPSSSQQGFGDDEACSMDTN
How it was run: as §1

Measured: log2 ratio of Biotin-Ahx-Ub-VS probe labelling

CN(C)S(=O)(=O)c1ccccc1CNC(=O)CCl
inactive: USP34 0.137 | USP36 -0.00554 | USP38 0.218 | USP39 0.237 | USP4 -0.0523
